# PubChem BioAssay AID651812 (National Center for Advancing Translational Sciences (NCATS), 2012)
# Hit rate of the full screen: of about 2,100 compounds, about 650 (31%) were called active. Roughly 16% stayed inconclusive and do not appear here. Calls follow the shape of the dose curve; as a rule, active = well fitted inhibition curve with a large enough effect; inconclusive = small, poorly fitted or top-dose-only effect; inactive = flat fitted curve, though single readings scatter. This is one part of the list.
# Experiment: qHTS for inhibitors of Vif-A3G interactions: Cherry picks; also: nearly all actives have a fitted effect of over 80% in size; as to activity, negative = fluorescence increase: % of control where 0% means no effect
# Conditions: HeLa A3G-eYFP + Vif (tagged APOBEC3G with the HIV-1 protein that degrades it), 24 h; Potency: eYFP fluorescence increase; series mostly up to 36.9 µM; activity, negative = fluorescence increase: at the top concentration
# Summary of the method: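 Cherry-picked compounds tested at several concentrations on A3G-eYFP/Vif HeLa cells for 24 hours; loss of Vif-driven degradation read as eYFP fluorescence by cytometric plate imaging, 488 nm excitation, 500-530 nm emission.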
# Potency is read from the fitted curve at half-maximal effect.
Compound,"activity, negative = fluorescence increase",Potency
Cc1ccc(-c2nc3ccccc3o2)cc1NC(=S)NC(=O)/C=C/c1ccco1,-14.8% (inactive),–
CCN(CC)c1nc(C=Cc2ccc(N(C)C)cc2)c2nccnc2n1,–,2.06 µM (active)
COc1cccc(Nc2nc(Nc3ccc(Cl)c(C(=O)O)c3)nc(C)c2[N+](=O)[O-])c1,1.14% (inactive),–
CN(C)c1ccc(/C=C2/C[N+](C)(C)C/C(=C/c3ccc(N(C)C)cc3)C2=O)cc1,–,9.2 µM (active)
CC[N+](C)(C(=O)O)/C(=C\c1ccccc1)c1ccnc2ccccc12 (stereo not drawn),–,18.4 µM (active)
COC(=O)c1sc(-c2cccs2)cc1NC(=O)/C=C/C(=O)O,4.29% (inactive),–
O=C(O)CSc1c2ccccc2cc2ccccc12,-2.38% (inactive),–
COc1ccc(O)c(C(=O)c2coc(=N)c(C(=O)Nc3ccc(SC(F)F)cc3)c2)c1,–,23.1 µM (active)
C/C(=N\NC(=O)C(C)n1nc(C)c([N+](=O)[O-])c1C)c1ccccc1O (stereo not drawn),-0.134% [at 46.1 µM] (inactive),–
CCc1c(C)nc(SCC(=O)c2cccs2)c(C#N)c1C,-25.4% (inactive),–
C=CCOC(=O)C1=C(C)NC(C)=C(C(=O)OCC=C)C1c1cn(-c2ccccc2)nc1-c1ccco1,3.24% (inactive),–
COc1ccc(-n2c(O)c(/C=N/NS(=O)(=O)c3cc(C)ccc3C)c3ccccc3c2=O)cc1OC,–,16.4 µM (active)
O=c1[nH]c(/C=C/c2cccc3ccccc23)nc2ccccc12,–,18.4 µM (active)
Cc1ccc(-c2cc(C(=O)N/N=C/C(Br)=C/c3ccccc3)n[nH]2)o1,-8.76% (inactive),–
Nc1cccc(CCc2nc3cc4ccccc4cc3[nH]2)c1,-1.81% (inactive),–
COc1cc(/C=N/Nc2ccc(Cl)nn2)cc(OC)c1O,-0.889% (inactive),–
CC[n+]1c(C=C2C=C(C)OC(C)=C2)sc2ccccc21,–,8.2 µM (active)
COC(=O)CCC(=O)NC(=S)Nc1sc(C)c(C)c1C(N)=O,-18.9% (inactive),–
COc1cccc(NC(=O)c2oc3ccc(S(=O)(=O)N4CCC5(CC4)OCCO5)cc3c2C)c1,-5.82% [at 46.1 µM] (inactive),–
CC(=O)Nc1cccc(-c2ccnc3c2CC(C(=O)NCc2ccco2)O3)c1 (stereo not drawn),-4.86% (inactive),–
O=C(c1[nH]c(C(F)(F)F)nc1-c1ccccc1)N1CCN(c2cccc(C(F)(F)F)n2)CC1,-6.94% (inactive),–
COc1cc(C(=O)NCCOc2cc(C)cc(C)c2)cc(OC)c1OC,-7.09% (inactive),–
N#Cc1c(NC(=O)c2ccc([N+](=O)[O-])o2)sc2c1CCC2,0.738% (inactive),–
O=C1CC(c2ccccc2)Cc2[nH]c(=O)c(-c3nc(-c4cccc(Cl)c4)cs3)cc21 (stereo not drawn),-19.9% [at 46.1 µM] (inactive),–
COc1ccc2cc(-c3nc(Cl)c4c5c(sc4n3)CC(C)CC5)c(=O)oc2c1 (stereo not drawn),–,4.11 µM (active)
COc1ccc(C2CC(c3ccncc3)=NN2c2ccc(S(N)(=O)=O)cc2)cc1 (stereo not drawn),–,10.3 µM (active)

Compound,"activity, negative = fluorescence increase",Potency
COc1ccc(C(=O)c2cc([N+](=O)[O-])ccc2N2CCCC2)cc1,-0.081% (inactive),–
Cc1ccc(-c2nc(-c3cc4cccc(OCc5cccc(F)c5)c4oc3=O)no2)cc1,–,18.4 µM (active)
CN(C)/C=N/C1=C(C#N)C(c2cccs2)c2ccc3ccccc3c2O1 (stereo not drawn),-4.1% (inactive),–
CCN1C(=O)/C(=C/c2ccc(N3CCCC3)cc2)NC1=S,–,10.3 µM (active)
Clc1ccsc1-c1csc(-c2cccnc2)n1,-3.28% (inactive),–
CC1CC(C)CN(CC(=O)c2c[nH]c3ccccc23)C1 (stereo not drawn),–,18.4 µM (active)
COc1cc(-c2cc(NC=O)c3ncc(-c4ccc(C(C)=O)cc4)n3c2)cc(OC)c1OC,0.567% (inactive),–
Cc1cc(N(C)C)c(C)cc1/C=C/c1ccnc2ccccc12,–,20.6 µM (active)
COc1ccc2nc3ccccc3nc2c1NC(=O)c1ccc(Cl)cc1Cl,–,2.8 µM (active)
COc1cccc(/C(O)=C/c2nc3ccc(C(=O)NCCc4cccc(C)c4)cc3[nH]c2=O)c1,–,11.6 µM (active)
O=C1OC(/C(=C\Nc2cc(Cl)ccc2O)[N+](=O)[O-])c2ccccc21 (stereo not drawn),-18.2% (inactive),–
COc1ccc(C(=O)c2sc3nc4c(c(C(F)(F)F)c3c2N)CN(C(C)=O)CC4)cc1OC,–,18.4 µM (active)
COc1ccccc1NC1=NC(c2ccc(Cl)cc2)N=C(N)N1 (stereo not drawn),-5.12% (inactive),–
O=c1c2cc3ccccc3n2cnn1Cc1ccccc1F,-10.9% (inactive),–
O=[N+]([O-])c1ccc(N/N=C/C=C/c2ccco2)cc1,–,16.4 µM (active)
O=C(Nc1nc2c(F)cccc2s1)c1ccc([N+](=O)[O-])o1,-7.65% [at 46.1 µM] (inactive),–
Cc1ccc(C(=O)NC2c3ccccc3-c3ccccc32)cc1,-6.92% (inactive),–
COc1cc(/C=C2\COC/C(=C\c3cc(OC)c(OC)c(OC)c3)C2=O)cc(OC)c1OC,-2.34% (inactive),–
Cc1cc(C(F)(F)F)c2c(N)c(C(=O)Nc3cc(C)on3)sc2n1,–,8.2 µM (active)
Cc1c(/C=N\NC(=O)c2cc3ccccc3o2)c2ccccc2n1C,-6.08% (inactive),–
CN(C)CCCN(C(=O)/C=C/c1cccs1)c1nc2ccc(F)cc2s1,-28.8% [at 46.1 µM] (inactive),–
COc1ccc(NC(=O)c2ccc(NC(=O)C(C)C)cc2)c([N+](=O)[O-])c1,–,10.3 µM (active)
Cn1cccc1/C=C1\SC(=Nc2ccccc2)NC1=O,-0.492% (inactive),–
Cc1ccc2c(c1)sc(-c1ccc(N(C)C)cc1)[n+]2C,–,20.6 µM (active)
c1ccc2c(-c3nc4ccccc4[nH]3)cccc2c1,2.87% (inactive),–
Cc1ccc(NC(=O)/C(C#N)=C\c2ccc(-c3ccc(Cl)cc3)o2)c(C)c1,–,7.31 µM (active)

Compound,"activity, negative = fluorescence increase",Potency
Cc1nnc(NC(=O)c2sc3nc(-c4cccs4)cc(C(F)(F)F)c3c2N)s1,–,9.2 µM (active)
Cc1noc(C)c1COc1cccc(C(=O)OCC(=O)N2CC(=O)Nc3ccccc32)c1,-5.26% (inactive),–
N#CC1CC(c2ccccc2)Nc2cc(Cl)ccc2N1 (stereo not drawn),1.23% (inactive),–
CCS(=O)(=O)c1nn2c(N)c(/C=C3/C=CC(=O)C(OC)=C3)c(=O)nc2s1,13.5% [at 46.1 µM] (inactive),–
CN(C)C(=O)c1cccc(-c2cnc3c(NC=O)cc(-c4ccccc4F)cn23)c1,-11.7% (inactive),–
Cc1nc2c3cc(F)ccc3n(Cc3ccccc3)c2s1,-4.45% (inactive),–
O=C(CCc1ccccc1)Nc1ccc(Cl)cn1,-19.7% (inactive),–
COc1ccc(NS(=O)(=O)c2cc([N+](=O)[O-])ccc2N/N=C/c2c(C)[nH]c3ccccc23)cc1,–,14.6 µM (active)
COc1cc(/C=N\Nc2ccc([N+](=O)[O-])cc2)ccc1OCC(=O)Nc1ccc(C)c(C)c1,–,8.2 µM (active)
Cc1ccc(C(=O)NC(=C(Cl)Cl)S(=O)(=O)c2ccc(Cl)cc2)cc1,-21.2% (inactive),–
CCc1cc(/C=C/c2ccnc3ccccc23)ccc1N(C)C,–,18.4 µM (active)
Cc1cccc(Nc2nc(N)nc(-c3oc4ccccc4c3C)n2)c1,1.73% (inactive),–
Cn1c(=O)c2cc(NC(=O)NCc3ccc(F)cc3)ccc2n1C/C=C/c1ccccc1,0.546% (inactive),–
O=C1c2cccc3c(N4CCCCC4)ccc(c23)C(=O)N1CCO,–,17.7 µM (active)
Cc1c(-c2nnc(SCC(=O)Nc3ccccc3F)o2)nnn1-c1ccc(F)cc1,–,23.1 µM (active)
NC(=O)c1cccc(-c2ccnc3c2CC(C(=O)NCc2ccco2)O3)c1 (stereo not drawn),-1.78% (inactive),–
Cc1cc(C)nc(Nc2n[nH]c(COc3cccc4ccccc34)n2)n1,1.35% (inactive),–
Cc1cc(C)nc(Nc2nc(C(N)Cc3ccccc3)cs2)n1 (stereo not drawn),-0.643% (inactive),–
Cc1c(Cl)cccc1NC(=O)c1oc2ccc(S(=O)(=O)N3CCC4(CC3)OCCO4)cc2c1C,-4.65% [at 46.1 µM] (inactive),–
Cc1c(C(=O)Nc2ccc(C(C)C)cc2)sc2nc3n(c(=O)c12)CCC3,-1.38% [at 46.1 µM] (inactive),–
Cc1cc(C)c2nc(SCC(=O)N3CC(=O)Nc4ccccc43)c(C#N)cc2c1,–,12.5 µM (active)
COc1cc2nc(SCC(=O)NCc3ccco3)n(Cc3ccc(Cl)cc3)c(=O)c2cc1OC,–,5.8 µM (active)
CCOC(=O)Cc1ccc(Nc2nc3cc(-c4sccc4C)sc3c(=O)n2C)cc1,1.41% (inactive),–
COc1ccc2c(C)cc(SCC#N)nc2c1,–,18.4 µM (active)
c1ccc(-c2nccc(-c3ccc4c(c3)OCO4)n2)cc1,-0.239% (inactive),–
CCOC(=O)C(=Cc1ccc(-n2ccnc2)cc1)C(=O)OCC,-3.07% (inactive),–

Compound,"activity, negative = fluorescence increase",Potency
O=C(N=c1ccn(-c2nc3ccccc3nc2NS(=O)(=O)c2ccc(Cl)cc2)cc1)c1cccs1,–,16.4 µM (active)
COc1ccc(-c2cc(C(=O)N/N=C/c3sccc3C)c3ccccc3n2)c(OC)c1,-10.7% (inactive),–
CN1C(=S)N(c2cccnc2)C(=O)/C1=C\c1ccc(N(C)C)cc1,–,15.8 µM (active)
O=C(O)c1cc(-c2ccc(/C=C3/SC(=S)N(Cc4ccccc4)C3=O)o2)ccc1Cl,–,18.4 µM (active)
CC(=O)Nc1cccc(-c2ccnc3c2CC(C(=O)Nc2ccc(Cl)cc2)O3)c1 (stereo not drawn),-16.3% (inactive),–
Cc1cccc(C(=O)NC(=S)N2CCc3ccccc3C2)c1,13.5% [at 46.1 µM] (inactive),–
COc1cc(N(C)C)c(OC)cc1/C=C/c1ccnc2ccccc12,–,20.6 µM (active)
O=[N+]([O-])c1ccccc1S(=O)(=O)Nc1ccc(-c2ccc(N3CCOCC3)nn2)cc1,–,23.1 µM (active)
O=C(Nc1cc(Cl)cc2c1-c1ccc(Cl)cc1C2O)C(Cl)Cl (stereo not drawn),1.22% (inactive),–
COc1ccccc1C1=NOC(COc2ccc3c(C)cc(=O)oc3c2)C1 (stereo not drawn),-2.24% (inactive),–
CC(=O)c1c(C)oc2c1cc(NS(=O)(=O)c1ccc(Br)cc1)c1ccccc12,-5.41% [at 46.1 µM] (inactive),–
COc1cccc(C(=O)N/N=C/C(Br)=C/c2ccccc2)c1,-2.9% (inactive),–
CSc1ccccc1NC(=O)COC(=O)/C=C/c1ccco1,-3.36% [at 46.1 µM] (inactive),–
N#CC1=C(N)Oc2cc(N)ccc2C1c1ccccc1 (stereo not drawn),-1.01% (inactive),–
COCc1ccc(O)c2ncccc12,0.129% (inactive),–
COC(=O)C1C2CC3c4[nH]c5cc(OC)ccc5c4CCN3CC2CC(OC2CCCCO2)C1OC (stereo not drawn),–,20.6 µM (active)
COc1cc(C(=O)Nc2ccc3ccccc3c2)cc(OC)c1OC,-7.49% (inactive),–
COc1ccc(N=Cc2c(O)c3ccccc3n2C(C)=O)cc1,–,18.4 µM (active)
CCOc1cc(Br)cc(/C=C2\SC(=Nc3ccccc3)NC2=O)c1O,-2.38% (inactive),–
Cc1ccccc1NC(=O)c1ccc2c(c1)c(C)c(C)n2Cc1ccccc1,-2.97% [at 46.1 µM] (inactive),–
O=C(Cn1ncc(Cl)c(Cl)c1=O)NCC1CCCCC1,-8.17% (inactive),–
CCOc1ccccc1C(=O)Nc1ccsc1C(=O)OC,1.29% (inactive),–
CCOc1ncccc1C(=O)NCc1ccc(OC)cc1,-0.568% (inactive),–
C/C(CCC(C)C)=N\NC(=S)NCc1ccccc1,4.1% [at 46.1 µM] (inactive),–
Cc1c(C(=O)Nc2cccnc2)oc2ccc(Br)cc12,-3.28% (inactive),–
